Records with an inconclusive call do not appear. Calls of active or inactive are those of the source. The calls were made as follows: active = hit-call score of the fitted dose curve at least 0.9, where 1 is the maximum; inconclusive = response in the unintended direction; inactive = score below 0.9.
molecular target: Oxysterols receptor LXR-beta (Homo sapiens) (UniProt P55055); assay: ATG_LXRb_TRANS: Attagene TRANS-FACTORIAL HepG2 Assay for human Liver X Receptor beta (LXRb) (AID 2282981); details: HepG2 Attagene TRANS GAL4-LXRb reporter, mRNA
Method: ATG_TRANS is a cell-based, multiplexed-readout assay that uses HepG2, a human liver cell line, with measurements taken at 24 hours after chemical dosing in a 24-well plate.ATG_LXRb_TRANS is one of 30 assay component(s) measured or calculated from the ATG_TRANS assay. It is designed to make measurements of mRNA induction, a form of inducible reporter, as detected with fluorescence intensity signals by Reverse transcription polymerase chain reaction (RT-PCR) and Capillary electrophoresis technology.Data from the assay component ATG_LXRb_TRANS was analyzed into 1 assay endpoint. This assay endpoint, ATG_LXRb_TRANS, was analyzed in the positive analysis fitting direction relative to DMSO as the negative control and baseline of activity. Using a type of inducible reporter, measures of mRNA for gain-of-signal activity can be used to understand the reporter gene at the transcription factor-level as they relate to the gene NR1H2. Furthermore, this assay endpoint can be referred to as a primary readout, because this assay has produced multiple assay endpoints where this one serves a reporter gene function. To generalize the intended target to other relatable targets, this assay endpoint is annotated to the nuclear receptor intended target family, where the subfamily is non-steroidal.
Human liver HepG2 cells are transiently transfected with multiple reporter transcription units (MRTUs) in 6-well plates using FuGene 6 reagent (Roche; 3 ml FuGene/1 mg DNA). The MRTU constructs are regulated by a cis-regulating element (promoter). […] A major difference between the CIS and TRANS system is that in CIS activities of endogenous TFs are measured, whereas the TRANS assay evaluates changes in activities of exogenous, chimeric NR-Gal4 proteins. […] At the end of 24 hour incubation, total RNA was isolated using TriZol reagent (Invitrogen). The isolated RNA is then reverse-transcribed using oligo(dT) primer and Mo-MLV reverse transcriptase (Invitrogen) with DNAse I (Ambion) treatment for 30 min. The one-tenth of the produced cDNA was amplified by PCR using Taq DNA polymerase (Invitrogen) and two reporter sequence-specific primers. The PCR products were fluorescently labeled by primer extension with 6-arboxyfluorescein (6-FAM) 5'-labeled reporter sequence-specific primer (2 min at 95 C, 20 s at 68 C and 10 min at 72 C) and these products were digested with 5U of HpaI (New England Biolabs) for 2h at 37 C. The fragments were purified using Qiaquick PCR columns (Qiagen), analyzed on an ABI 3130xL genetic analyzer (Applied Biosystems) with peak positions identified by using a set of X-rhodamine (ROX)-labeled MapMarker1000 molecular weight standards (BioVentures). The raw capillary electrophoresis data was processed using Attagraph software (Attagene).

Sequence of Oxysterols receptor LXR-beta (Homo sapiens) (P55055 whole entry, looked up, the tested form may be a part): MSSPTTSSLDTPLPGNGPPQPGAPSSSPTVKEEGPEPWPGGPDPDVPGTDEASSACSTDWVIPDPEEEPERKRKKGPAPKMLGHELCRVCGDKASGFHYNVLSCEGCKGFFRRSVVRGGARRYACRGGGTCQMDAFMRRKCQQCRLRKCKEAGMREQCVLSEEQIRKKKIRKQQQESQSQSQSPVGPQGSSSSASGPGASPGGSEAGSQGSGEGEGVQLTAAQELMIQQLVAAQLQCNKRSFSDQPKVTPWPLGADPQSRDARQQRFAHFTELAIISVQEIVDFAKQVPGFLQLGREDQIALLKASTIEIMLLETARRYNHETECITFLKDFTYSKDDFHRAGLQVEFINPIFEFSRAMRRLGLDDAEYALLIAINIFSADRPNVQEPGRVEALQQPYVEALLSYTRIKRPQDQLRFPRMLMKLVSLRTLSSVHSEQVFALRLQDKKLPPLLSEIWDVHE

outcome, inactive:
Brc1cc(Br)c(Oc2c(Br)cc(Br)c(Br)c2Br)cc1Br
O=C(F)C(F)(F)C(F)(F)C(F)(F)C(F)F
C=CC(=O)OCCC(F)(F)C(F)(F)C(F)(F)C(F)(F)C(F)(F)C(F)(F)C(F)(F)C(F)(F)F
C[N+](C)(CCCNS(=O)(=O)CCC(F)(F)C(F)(F)C(F)(F)C(F)(F)C(F)(F)C(F)(F)F)CC(=O)[O-]
COc1ccccc1NC(=O)c1cc2ccccc2cc1O
Oc1c(Cl)cc(Cl)cc1Sc1cc(Cl)cc(Cl)c1O
CCO[Si](CCC1CCC2OC2C1)(OCC)OCC (stereo not given)
Oc1ccc(Cc2ccccc2O)cc1
O=C(O)C(F)(F)OC(F)(F)C(F)(F)OC(F)(F)C(F)(F)OC(F)(F)C(F)(F)C(F)(F)C(F)(F)F
O=C(O)CCC(F)(F)C(F)(F)C(F)(F)C(F)(F)C(F)(F)F
CCCCCCCCCCCCCCCCCC[N+](C)(C)Cc1ccccc1
O=C1C=CC(=O)N1c1cccc(N2C(=O)C=CC2=O)c1
CCCC=O
CCCCCCOC(=O)c1ccc(O)cc1
CCCCCCCCCCCCCCCC(=O)OC
O=C(O)CN(CCCN(CC(=O)O)CC(=O)O)CC(=O)O
CN(Cc1cnc2nc(N)nc(N)c2n1)c1ccc(C(=O)N[C@@H](CCC(=O)O)C(=O)O)cc1
O=C(O)C(=O)O
O=C(c1ccccc1)c1ccccc1
C=CC(F)(F)C(F)(F)C(F)(F)C(F)(F)F
Cc1ccc(N=Nc2c(O)ccc3ccccc23)c(C)c1
CC1=CC(=O)c2ccccc2C1=O
CN(C)c1ccc(C(=C2C=CC(=[N+](C)C)C=C2)c2ccccc2)cc1
CC1CNCC(C)O1 (stereo not given)
CC(C)CCOCCC(C)C
COC(=O)C(F)(F)C(F)(F)C(F)(F)F
CCO[Si](C)(C)OCC
Nc1cc(Cl)c(-c2cc(Cl)c(N)cc2Cl)cc1Cl
c1ccc(CNc2ncnc3c2ncn3C2CCCCO2)cc1 (stereo not given)
C=CC(C)(CCC=C(C)C)OC(C)=O (stereo not given)
c1ccc2c(c1)CCC2
CC1=NN(c2ccccc2)C(=O)C1
O=c1cc(-c2ccccc2)oc2ccc3ccccc3c12
Brc1ccc(Oc2ccc(Br)cc2Br)cc1
COc1cc([N+](=O)[O-])ccc1N
Cc1cc(C(C)(C)C)c(O)c(C(C)(C)C)c1
CC1CCC(C(=O)O)CC1 (stereo not given)
CCCCCCCCCCCC[N+](C)(C)Cc1ccccc1
c1cnc2c(c1)ccc1cccnc12
O=C1NS(=O)(=O)c2ccccc21

— PubChem BioAssay (EPA / NIEHS)
